Of roughly 8,800 targets only a part is listed; those with a hit were picked by preference. About 0.5% of all pairs of compound and target were hits. Unmarked numbers belong to inactive results.
Assays:
Assay in all cases: log2 fold change, soluble protein after heating vs DMSO (PISA); higher = thermal stabilisation; K562 lysate, 10 uM; active = over 0.2 and 3.5 SD of the protein, either way, in both replicates (recomputed)
alvocidib = compound: CN1CC[C@H](c2c(O)cc(O)c3c(=O)cc(-c4ccccc4Cl)oc23)[C@H](O)C1 [alvocidib]
How it was run: (§1)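 Soluble protein was defined as the supernatant remaining after 21,000xg for 90 min, following pooling of heated aliquots and adjustment to 0.5% NP-40 at 4°C. Before that, crude K562 extract at 1 mg/mL protein in PBS pH 7.4 with 1 mM MgCl2 was treated with 10 μM compound for 30 min and heated for 3 min across 48°C-58°C. Quantification used TMTpro 16plex LC-MS/MS with channel sums equalised, and values are log-two fold changes in thermal stability relative to solvent controls from duplicates.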

Tubastatin A = compound: CN1CCc2c(c3ccccc3n2Cc2ccc(C(=O)NO)cc2)C1 [Tubastatin A]
How it was run: as §1

[1] = compound: CNC(=O)C1=CC=CC=C1NC2=NC(=NC=C2Cl)NC3=C(C=C(C=C3)N4CCOCC4)OC
How it was run: as §1

defactinib = compound: CNC(=O)c1ccc(Nc2ncc(C(F)(F)F)c(NCc3nccnc3N(C)S(C)(=O)=O)n2)cc1 [defactinib]
How it was run: as §1

[2] = compound: CNc1nc(-c2ccc3c(N)n[nH]c3c2)cc(N2C[C@@H](C(=O)NC3CCCCC3)CC[C@H]2C)n1
How it was run: as §1

encorafenib = compound: COC(=O)N[C@@H](C)CNc1nccc(-c2cn(C(C)C)nc2-c2cc(Cl)cc(NS(C)(=O)=O)c2F)n1 [encorafenib]
How it was run: as §1

[3] = compound: COC(=O)[C@H](CCSC)NC(=O)C1=C(C=C(C=C1)NC[C@H](CS)N)C2=CC=CC=C2
How it was run: as §1

alisertib = compound: COc1cc(Nc2ncc3c(n2)-c2ccc(Cl)cc2C(c2c(F)cccc2OC)=NC3)ccc1C(=O)O [alisertib]
How it was run: as §1

[4] = compound: COc1cc2nc(-c3cc(F)ccc3O)nc(N[C@@H]3CNC[C@H]3C(C)(C)O)c2cc1OC
How it was run: as §1

gefitinib = compound: COc1cc2ncnc(Nc3ccc(F)c(Cl)c3)c2cc1OCCCN1CCOCC1 [gefitinib]
How it was run: as §1

lapatinib = compound: CS(=O)(=O)CCNCc1ccc(-c2ccc3ncnc(Nc4ccc(OCc5cccc(F)c5)c(Cl)c4)c3c2)o1 [lapatinib]
How it was run: as §1

pictilisib = compound: CS(=O)(=O)N1CCN(Cc2cc3nc(-c4cccc5[nH]ncc45)nc(N4CCOCC4)c3s2)CC1 [pictilisib]
How it was run: as §1

crizotinib = compound: C[C@@H](Oc1cc(-c2cnn(C3CCNCC3)c2)cnc1N)c1c(Cl)ccc(F)c1Cl [crizotinib]
How it was run: as §1

[5] = compound: C[C@H](C1=CC=C(C=C1)C(=O)NC2=C3C=CNC3=NC=C2)N
How it was run: as §1

duvelisib = compound: C[C@H](Nc1ncnc2nc[nH]c12)c1cc2cccc(Cl)c2c(=O)n1-c1ccccc1 [duvelisib]
How it was run: as §1

gandotinib = compound: Cc1cc(Nc2cc(CN3CCOCC3)c3nc(C)c(Cc4ccc(Cl)cc4F)n3n2)n[nH]1 [gandotinib]
How it was run: as §1

tozasertib = compound: Cc1cc(Nc2cc(N3CCN(C)CC3)nc(Sc3ccc(NC(=O)C4CC4)cc3)n2)n[nH]1 [tozasertib]
How it was run: as §1

doramapimod = compound: Cc1ccc(-n2nc(C(C)(C)C)cc2NC(=O)Nc2ccc(OCCN3CCOCC3)c3ccccc23)cc1 [doramapimod]
How it was run: as §1

bafetinib = compound: Cc1ccc(NC(=O)c2ccc(CN3CC[C@H](N(C)C)C3)c(C(F)(F)F)c2)cc1Nc1nccc(-c2cncnc2)n1 [bafetinib]
How it was run: as §1

[6] = compound: Cc1cccc(CC(=O)N2CCc3c2ccc(-c2cn(C)c4ncnc(N)c24)c3F)n1
How it was run: as §1

UniProt P40939, sequence (P40939 whole entry, looked up): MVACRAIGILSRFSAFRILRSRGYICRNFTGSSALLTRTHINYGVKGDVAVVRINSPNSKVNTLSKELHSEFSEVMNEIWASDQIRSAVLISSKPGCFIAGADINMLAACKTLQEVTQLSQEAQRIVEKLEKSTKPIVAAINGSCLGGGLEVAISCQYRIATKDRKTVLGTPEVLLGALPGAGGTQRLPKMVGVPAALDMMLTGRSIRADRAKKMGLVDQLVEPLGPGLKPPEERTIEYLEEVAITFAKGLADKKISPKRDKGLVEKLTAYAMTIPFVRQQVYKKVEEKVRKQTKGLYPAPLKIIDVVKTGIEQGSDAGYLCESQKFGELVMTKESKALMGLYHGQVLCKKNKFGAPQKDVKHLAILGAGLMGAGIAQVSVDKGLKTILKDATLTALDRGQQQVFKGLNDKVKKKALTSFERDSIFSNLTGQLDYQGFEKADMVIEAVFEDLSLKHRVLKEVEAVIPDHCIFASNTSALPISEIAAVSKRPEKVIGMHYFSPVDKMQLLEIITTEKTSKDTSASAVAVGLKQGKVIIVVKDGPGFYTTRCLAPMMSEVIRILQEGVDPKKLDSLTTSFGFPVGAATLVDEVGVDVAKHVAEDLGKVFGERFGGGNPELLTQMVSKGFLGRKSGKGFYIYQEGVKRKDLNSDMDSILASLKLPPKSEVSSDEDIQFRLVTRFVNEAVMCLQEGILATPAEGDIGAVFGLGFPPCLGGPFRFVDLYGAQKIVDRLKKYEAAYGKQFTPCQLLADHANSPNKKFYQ
UniProt Q96SY0, sequence (Q96SY0 whole entry, looked up): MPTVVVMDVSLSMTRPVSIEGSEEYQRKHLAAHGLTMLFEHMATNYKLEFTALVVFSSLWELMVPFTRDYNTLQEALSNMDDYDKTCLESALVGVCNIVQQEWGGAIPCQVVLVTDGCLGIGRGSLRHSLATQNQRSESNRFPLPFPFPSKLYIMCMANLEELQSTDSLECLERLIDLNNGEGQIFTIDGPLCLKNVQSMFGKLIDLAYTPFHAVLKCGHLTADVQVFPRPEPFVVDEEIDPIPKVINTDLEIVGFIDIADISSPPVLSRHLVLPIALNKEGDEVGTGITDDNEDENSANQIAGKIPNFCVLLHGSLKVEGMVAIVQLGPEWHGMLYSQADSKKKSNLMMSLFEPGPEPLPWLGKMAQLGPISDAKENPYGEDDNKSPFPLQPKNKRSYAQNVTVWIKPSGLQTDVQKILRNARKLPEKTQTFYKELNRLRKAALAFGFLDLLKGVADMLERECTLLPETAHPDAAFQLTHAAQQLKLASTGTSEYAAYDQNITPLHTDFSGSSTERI
UniProt Q9H6D7, sequence (Q9H6D7 whole entry, looked up): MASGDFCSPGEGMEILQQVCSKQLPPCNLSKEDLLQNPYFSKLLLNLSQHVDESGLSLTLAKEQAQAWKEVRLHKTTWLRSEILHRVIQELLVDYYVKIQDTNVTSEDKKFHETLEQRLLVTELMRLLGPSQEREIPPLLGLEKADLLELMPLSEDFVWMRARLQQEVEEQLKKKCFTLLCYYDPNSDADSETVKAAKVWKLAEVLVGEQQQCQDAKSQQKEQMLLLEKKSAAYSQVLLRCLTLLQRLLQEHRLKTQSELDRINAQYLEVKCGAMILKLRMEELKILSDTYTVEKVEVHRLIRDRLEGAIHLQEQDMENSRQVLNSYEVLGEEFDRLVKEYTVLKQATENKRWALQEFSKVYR
UniProt P17096, sequence (P17096 whole entry, looked up): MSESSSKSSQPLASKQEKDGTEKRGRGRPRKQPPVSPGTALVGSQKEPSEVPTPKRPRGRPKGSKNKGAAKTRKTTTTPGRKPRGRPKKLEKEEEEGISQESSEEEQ
UniProt O75367, sequence (O75367 whole entry, looked up): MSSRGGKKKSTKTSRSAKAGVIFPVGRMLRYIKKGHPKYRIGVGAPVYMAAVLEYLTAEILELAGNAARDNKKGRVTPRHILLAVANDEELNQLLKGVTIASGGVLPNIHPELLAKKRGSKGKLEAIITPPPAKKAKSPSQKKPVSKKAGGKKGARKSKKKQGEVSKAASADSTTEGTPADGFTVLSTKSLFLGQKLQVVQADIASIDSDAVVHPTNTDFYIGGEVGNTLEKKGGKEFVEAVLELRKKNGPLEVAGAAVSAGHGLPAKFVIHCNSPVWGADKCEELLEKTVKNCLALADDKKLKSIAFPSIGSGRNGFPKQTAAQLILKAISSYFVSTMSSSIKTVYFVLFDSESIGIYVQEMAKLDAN
UniProt Q68E01, sequence (Q68E01 whole entry, looked up): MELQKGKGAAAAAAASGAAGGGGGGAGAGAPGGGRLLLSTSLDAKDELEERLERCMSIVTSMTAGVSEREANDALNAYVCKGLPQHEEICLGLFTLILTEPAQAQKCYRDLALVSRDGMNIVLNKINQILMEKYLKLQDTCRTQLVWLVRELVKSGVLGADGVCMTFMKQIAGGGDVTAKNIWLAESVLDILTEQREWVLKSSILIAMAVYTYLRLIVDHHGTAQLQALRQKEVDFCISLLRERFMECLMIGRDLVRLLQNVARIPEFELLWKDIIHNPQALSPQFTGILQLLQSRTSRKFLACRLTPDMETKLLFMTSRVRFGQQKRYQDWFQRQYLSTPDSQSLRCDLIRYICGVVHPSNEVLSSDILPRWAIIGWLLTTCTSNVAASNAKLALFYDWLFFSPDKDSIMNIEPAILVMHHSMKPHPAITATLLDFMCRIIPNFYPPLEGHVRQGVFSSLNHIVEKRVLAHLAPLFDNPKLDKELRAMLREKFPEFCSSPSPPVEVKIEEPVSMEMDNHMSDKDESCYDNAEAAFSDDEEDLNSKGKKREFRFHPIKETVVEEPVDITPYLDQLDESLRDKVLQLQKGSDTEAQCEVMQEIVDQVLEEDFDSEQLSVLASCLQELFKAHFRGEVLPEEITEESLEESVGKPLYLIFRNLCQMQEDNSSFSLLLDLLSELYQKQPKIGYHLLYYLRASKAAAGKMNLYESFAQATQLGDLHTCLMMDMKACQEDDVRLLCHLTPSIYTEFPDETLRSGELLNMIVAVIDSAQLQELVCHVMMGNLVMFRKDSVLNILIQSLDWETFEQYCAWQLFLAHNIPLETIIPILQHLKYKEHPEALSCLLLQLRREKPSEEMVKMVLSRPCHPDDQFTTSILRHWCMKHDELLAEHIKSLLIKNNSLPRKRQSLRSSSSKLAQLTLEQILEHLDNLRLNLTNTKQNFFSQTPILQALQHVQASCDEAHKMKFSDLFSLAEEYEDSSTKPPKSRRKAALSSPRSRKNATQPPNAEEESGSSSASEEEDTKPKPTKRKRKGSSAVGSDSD
UniProt Q7Z4V5, sequence (Q7Z4V5 whole entry, looked up): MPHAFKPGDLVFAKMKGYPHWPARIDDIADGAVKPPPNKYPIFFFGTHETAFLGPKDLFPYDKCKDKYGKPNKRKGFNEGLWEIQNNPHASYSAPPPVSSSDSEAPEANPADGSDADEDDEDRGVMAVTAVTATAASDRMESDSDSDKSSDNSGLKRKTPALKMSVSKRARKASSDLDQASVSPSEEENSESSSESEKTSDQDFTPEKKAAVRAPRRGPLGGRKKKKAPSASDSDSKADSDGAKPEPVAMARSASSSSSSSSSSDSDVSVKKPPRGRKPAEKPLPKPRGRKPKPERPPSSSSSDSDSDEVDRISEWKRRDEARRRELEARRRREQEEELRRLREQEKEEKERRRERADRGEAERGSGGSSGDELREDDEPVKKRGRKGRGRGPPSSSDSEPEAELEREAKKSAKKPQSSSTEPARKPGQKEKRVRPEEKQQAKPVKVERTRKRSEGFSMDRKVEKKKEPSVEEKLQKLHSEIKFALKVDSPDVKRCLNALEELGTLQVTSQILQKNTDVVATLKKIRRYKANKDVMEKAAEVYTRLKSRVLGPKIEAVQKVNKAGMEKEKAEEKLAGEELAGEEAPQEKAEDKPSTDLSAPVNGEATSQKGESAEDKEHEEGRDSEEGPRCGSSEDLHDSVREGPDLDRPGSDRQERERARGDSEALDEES
UniProt Q8TDG4, sequence (Q8TDG4 whole entry, looked up): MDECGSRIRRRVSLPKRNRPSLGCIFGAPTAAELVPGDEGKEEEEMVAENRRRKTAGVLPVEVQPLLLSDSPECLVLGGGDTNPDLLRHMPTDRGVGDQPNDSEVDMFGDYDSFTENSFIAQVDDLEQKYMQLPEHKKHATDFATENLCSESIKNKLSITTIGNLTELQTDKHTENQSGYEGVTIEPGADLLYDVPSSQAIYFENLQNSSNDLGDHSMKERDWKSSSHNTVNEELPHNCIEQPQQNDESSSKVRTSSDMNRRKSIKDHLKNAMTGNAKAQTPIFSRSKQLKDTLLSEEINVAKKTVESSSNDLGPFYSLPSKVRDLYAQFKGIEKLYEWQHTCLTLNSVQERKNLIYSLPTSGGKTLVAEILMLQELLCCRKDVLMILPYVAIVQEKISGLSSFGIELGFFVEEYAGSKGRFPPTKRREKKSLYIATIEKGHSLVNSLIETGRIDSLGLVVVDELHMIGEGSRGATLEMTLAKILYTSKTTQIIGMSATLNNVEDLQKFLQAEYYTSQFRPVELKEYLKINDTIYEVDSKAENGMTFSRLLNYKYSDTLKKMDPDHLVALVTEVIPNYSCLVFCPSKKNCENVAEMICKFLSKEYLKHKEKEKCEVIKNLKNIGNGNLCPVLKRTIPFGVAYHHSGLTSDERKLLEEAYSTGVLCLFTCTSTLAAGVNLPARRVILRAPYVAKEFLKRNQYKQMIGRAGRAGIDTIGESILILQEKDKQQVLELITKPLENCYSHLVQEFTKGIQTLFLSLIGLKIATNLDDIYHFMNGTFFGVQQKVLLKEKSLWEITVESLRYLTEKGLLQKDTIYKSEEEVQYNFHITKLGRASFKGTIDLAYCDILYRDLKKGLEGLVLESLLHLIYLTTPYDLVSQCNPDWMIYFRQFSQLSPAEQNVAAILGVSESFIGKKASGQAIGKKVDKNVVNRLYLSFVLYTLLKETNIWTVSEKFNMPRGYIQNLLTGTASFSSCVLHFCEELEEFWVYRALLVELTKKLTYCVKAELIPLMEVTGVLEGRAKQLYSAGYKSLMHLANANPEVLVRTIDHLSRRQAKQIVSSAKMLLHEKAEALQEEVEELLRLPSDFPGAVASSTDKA

| Target | log2 fold change (alvocidib) | log2 fold change (Tubastatin A) | log2 fold change [1] | log2 fold change (defactinib) | log2 fold change [2] | log2 fold change (encorafenib) | log2 fold change [3] | log2 fold change (alisertib) | log2 fold change [4] | log2 fold change (gefitinib) | log2 fold change (lapatinib) | log2 fold change (pictilisib) | log2 fold change (crizotinib) | log2 fold change [5] | log2 fold change (duvelisib) | log2 fold change (gandotinib) | log2 fold change (tozasertib) | log2 fold change (doramapimod) | log2 fold change (bafetinib) | log2 fold change [6] |
| --- | --- | --- | --- | --- | --- | --- | --- | --- | --- | --- | --- | --- | --- | --- | --- | --- | --- | --- | --- | --- |
| H2AFY (UniProt O75367) | -0.034 | 0.079 | -0.026 | 0.106 | 0.329 (active) | 0.094 | 0.014 | 0.001 | 0 | 0 | -0.021 | 0.036 | 0.051 | -0.135 | 0.01 | 0.084 | -0.108 | -0.138 | -0.011 | 0.049 |
| GSTCD (UniProt Q8NEC7) | 0.03 | -0.13 | 0.055 | -0.002 | -0.013 | 0.052 | 0.138 | -0.068 | 0.002 | 0 | -0.006 | -0.015 | -0.037 | -0.058 | 0.09 | 0.036 | -0.037 | 0 | -0.053 | 0.01 |
| HADHA (UniProt P40939) | -0.011 | -0.003 | 0.069 | -0.042 | 0.037 | -0.063 | 0.088 | -0.017 | -0.041 | 0.021 | 0.1 | 0.077 | 0.063 | -0.01 | 0.037 | 0.129 | -0.013 | 0.207 | 0.032 | -0.053 |
| IL18R1 (UniProt Q13478) | -0.148 | 0.008 | -0.106 | -0.322 | 0.056 | 0.116 | 0.142 | -0.098 | -0.014 | -0.039 | -0.112 | 0.207 | -0.076 | -0.116 | -0.049 | 0.092 | 0.063 | -0.111 | -0.031 | 0.045 |
| INTS3 (UniProt Q68E01) | -0.003 | 0.012 | 0.003 | 0.012 | -0.002 | -0.027 | 0.072 | -0.031 | 0.005 | 0.047 | -0.05 | -0.005 | -0.016 | 0.02 | -0.005 | -0.104 | 0.018 | 0.106 | -0.07 | -0.052 |
| HMGA1 (UniProt P17096) | -0.108 | 0.066 | -0.001 | -0.007 | 0.023 | -0.005 | -0.018 | 0.046 | 0.011 | -0.027 | -0.023 | 0.03 | 0.007 | -0.27 | 0.058 | 0.069 | -0.062 | -0.02 | 0.043 | 0.036 |
| GIT1 (UniProt Q9Y2X7) | 0.015 | -0.04 | 0.022 | 0.023 | -0.084 | 0.002 | 0.026 | 0.05 | -0.011 | -0.031 | 0.029 | -0.007 | -0.015 | 0.009 | -0.08 | -0.076 | -0.002 | -0.004 | -0.047 | -0.007 |
| GLUD2 (UniProt P49448) | -0.029 | 0.12 | 0.053 | 0.061 | 0.02 | 0.066 | 0.115 | -0.06 | -0.021 | 0.036 | -0.009 | 0.144 | -0.097 | -0.004 | 0.001 | 0.099 | 0.03 | -0.028 | 0.049 | 0.024 |
| KDM5C (UniProt P41229) | -0.02 | -0.115 | 0.059 | -0.009 | 0.04 | -0.018 | 0.176 | -0.01 | 0.09 | -0.013 | -0.085 | -0.071 | -0.043 | 0.034 | -0.001 | -0.135 | 0.016 | 0.04 | -0.061 | 0.001 |
| HDGFL2 isoform 2 (UniProt Q7Z4V5) | -0.155 | 0.011 | 0.013 | -0.008 | 0.016 | -0.004 | -0.065 | -0.029 | 0 | 0.03 | 0.02 | 0.027 | -0.028 | -0.348 (active) | 0.037 | 0.248 (active) | 0.018 | -0.003 | 0 | 0.167 |
| HELQ (UniProt Q8TDG4) | 0.059 | -0.016 | 0.045 | 0.037 | 0.054 | 0.046 | 0.09 | 0.132 | -0.041 | -0.177 | 0.002 | -0.009 | -0.011 | -0.014 | 0.025 | 0.012 | -0.01 | 0.042 | -0.109 | -0.033 |
| HAUS4 (UniProt Q9H6D7) | 0.007 | -0.116 | 0.007 | 0.014 | -0.005 | 0.002 | 0.012 | 0.008 | -0.017 | -0.022 | 0.021 | -0.02 | -0.083 | -0.063 | -0.031 | -0.009 | 0.042 | 0.043 | 0.003 | 0.099 |
| GON4L (UniProt Q3T8J9) | 0.019 | -0.114 | 0.028 | -0.001 | 0.007 | 0.092 | 0.107 | -0.015 | -0.027 | -0.074 | 0.006 | -0.04 | -0.05 | -0.066 | -0.045 | 0.391 | -0.054 | -0.011 | -0.07 | 0.01 |
| INTS14 (UniProt Q96SY0) | -0.001 | -0.066 | 0.032 | 0.025 | 0.02 | 0.006 | -0.1 | -0.018 | 0.015 | -0.003 | 0 | 0.016 | 0.005 | 0.038 | 0.012 | -0.035 | -0.011 | -0.012 | 0.009 | -0.027 |
| HS1BP3 (UniProt Q53T59) | -0.054 | 0.034 | -0.015 | -0.016 | -0.052 | 0.009 | -0.088 | -0.021 | 0.021 | -0.031 | 0.024 | -0.019 | 0.006 | -0.253 (active) | -0.047 | 0.068 | 0.021 | -0.019 | -0.048 | 0.074 |
| H4C1 (UniProt P62805) | -0.101 | 0.373 (active) | -0.023 | -0.02 | 0.569 (active) | 0.038 | 0.051 | 0.018 | 0.012 | -0.008 | -0.043 | -0.069 | 0.032 | 0.003 | -0.16 | 0 | -0.027 | 0.006 | 0.059 | -0.044 |

— the supplement of paper PMC10849652
